Measurements reported in PubChem BioAssay.
Active and inactive are the calls of the source.

Tests used:
[1] = compound effects on lung adenocarcinoma cell viability – A549, calcein-AM fluorescence, 48 h, basal, profiling panel (AID 1162); conditions: higher = more signal
[2] = compound effects on differentiated 3T3-L1 adipocyte viability – cell-based, 3T3-L1 adipocytes, calcein-AM fluorescence, 48 h, basal, profiling panel (AID 1163); conditions: 3T3-L1 adipocytes viability, higher = more signal
[3] = compound effects on hepatocellular carcinoma cell viability – HepG2, calcein-AM fluorescence, 48 h, basal, profiling panel (AID 1164); conditions: higher = more signal
[4] = compound effects on multiple myeloma cell viability – MM1S, calcein-AM fluorescence, 48 h, basal, profiling panel (AID 1165); conditions: higher = more signal
[5] = calcein-AM signal in unstimulated myeloma cells – cell-based, calcein-AM fluorescence, 48 h, PK04 Diversity Set, profiling panel (AID 1166); conditions: RPMI8226 myeloma viability, higher = more signal;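 note: cells grown under basal conditions without added stimulus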
[6] = JC-1 mitochondrial signal, unstimulated HepG2 cells – cell-based, JC-1 fluorescence, 24 h, 100 nL compound, profiling panel (AID 1167); conditions: HepG2 mitochondrial potential, higher = more signal
[7] = JC-1 mitochondrial signal, unstimulated adipocytes – cell-based, JC-1 fluorescence, 3T3-L1 adipocytes, 24 h, 100 nL compound, profiling panel (AID 1168); conditions: JC-1 mitochondrial fluorescence, higher = more signal, called active from +8 up or from −8 down
[8] = JC-1 mitochondrial signal, unstimulated myeloma cells – cell-based, JC-1 fluorescence, RPMI8226, 24 h, 100 nL compound, profiling panel (AID 1169); conditions: JC-1 mitochondrial potential fluorescence, higher = more signal
[9] = JC-1 mitochondrial signal, unstimulated MM1S myeloma – cell-based, JC-1 fluorescence, 24 h, 100 nL compound, profiling panel (AID 1170); conditions: MM1S mitochondrial potential, higher = more signal
[10] = resazurin metabolic signal in A549 cells – cell-based, resazurin fluorescence, 24 h, PK04 Diversity Set, profiling panel (AID 1171); conditions: A549 viability, higher = more signal, called active from +8 up or from −8 down
Note: test concentration not given here.

SMILES	z-score [1]	z-score [2]	z-score [3]	z-score [4]	z-score [5]	z-score [6]	z-score [7]	z-score [8]	z-score [9]	z-score [10]
CC(C)OC(=O)C=C1C[C@@H](c2cccc(Cl)c2)O[C@@H](c2cccc(Cl)c2)O1	-1.2	-0.0201	-0.822	-1.97	-0.66	-0.46	0.843 (inactive)	0.0432	-1.51	0.146 (inactive)
CN1C(=O)C2C=CC(C(O)c3ccccc3)N(N3CCCCC3)C2C1=O (stereo not given)	-1.15	-0.898	-0.0624	-0.4	0.539	-0.699	0.651 (inactive)	0.0583	0.581	-0.789 (inactive)
CC[C@@H]1C=C(C(=O)O)[C@H](c2cccc3ccccc23)N1S(=O)(=O)c1ccc(C)cc1	-1.17	-0.101	0.338	-0.585	-0.392	-0.384	0.291 (inactive)	1.17	-1.16	-0.376 (inactive)
C#CCN1[C@H](/C=C/C2CC2)[C@H](Cc2ccccc2)OC(=O)[C@@H]1Cc1ccccc1	-0.627	0.0556	-0.0365	-2.65	-2.47	1.31	-0.0709 (inactive)	-0.294	-0.719	2.37 (inactive)
C=CC[C@]1(C(N)=O)COC(c2ccc(OCCCO)cc2)=N1	0.669	-0.793	0.0717	0.327	1.3	0.16	0.654 (inactive)	0.702	-0.753	0.381 (inactive)
COC(=O)[C@@]1(Cc2ccc(OC)cc2)[C@H]2c3cc(C(=O)N4CCCC4)n(CCCNc4ncc(C(F)(F)F)cc4Cl)c3C[C@H]2CN1C(=O)c1ccccc1	-1.54	-1.03	-0.841	-1.9	-4.57	0.261	-1.31 (inactive)	-0.873	-1.28	-0.577 (inactive)
Cc1ccc(S[C@]2(C(=O)O)CC(=O)N(Cc3ccccc3C(F)(F)F)[C@@H]2c2ccc(CO)cc2I)cc1	0.0342	-0.217	-0.742	-3.22	-1.5	-1.06	-0.438 (inactive)	-0.275	-1.48	0.834 (inactive)
COc1ccc([C@H]2OC[C@@H]3CCC(=O)N32)cc1	-0.245	-0.315	-0.0392	-0.804	0.502	0.0252	-0.139 (inactive)	-0.225	-0.1	0.109 (inactive)
CCCC[C@H]1C[C@@H]1[C@@H]1N(P(=O)(c2ccccc2)c2ccccc2)C[C@@](O)(c2ccccc2)CC12CC2	-3.9	-0.228	-5.35	-3.29	-4.7	-2.84	-0.556 (inactive)	-0.917	-2.78	4.58 (inactive)
CCCCCCc1nc(-c2ccc(-c3ccc(Cl)c(Cl)c3)o2)cc2c1[Si](C(C)C)(C(C)C)O[C@H]2c1ccccc1	-0.793	-0.0866	-1.08	-0.373	0.568	0.474	-0.0412 (inactive)	0.278	-0.284	1.19 (inactive)
COCC(=C=CC[C@@H](O)c1ccc(OCCO)cc1)C[C@@H](O)c1ccccn1	-0.583	-0.936	-0.239	-0.149	-0.349	-0.964	-0.522 (inactive)	0.375	-0.719	0.192 (inactive)
CCCC[C@@H]1C[C@H]1[C@@H](NC(=O)c1cccnc1)c1ccc(Cl)cc1	-1.01	-1.38	-0.114	-2.05	-3.56	1.06	-0.307 (inactive)	-0.249	-1.62	1.56 (inactive)
O=C1OCCC=C[C@H]2OC34C=CCN(CCN5CCOCC5)C(=O)[C@H]3N(CCCCCO)C(=O)[C@@H]4C12 (stereo not given in full)	0.478	0.0858	1.02	-0.0119	0.218	0.575	0.172 (inactive)	-0.152	-0.355	0.203 (inactive)
COC(=O)C(CC#Cc1ccc2c(c1)[C@]1(C(=O)N2)[C@H](c2ccccc2OCCO)N2[C@H](c3ccccc3)[C@H](c3ccccc3)OC(=O)[C@H]2[C@@H]1C(=O)O)C(=O)OC	1.45	0.0879	1.38	-2.37	-2.41	1.11	-0.847 (inactive)	-0.214	-0.197	0.917 (inactive)
NC(=O)N1C(=O)C2C(C1=O)C1C=C(CCCO)C2C(C2CC2)N1Cc1cc2c(cc1Br)OCO2 (stereo not given)	-0.318	0.505	-0.0479	-2.42	-0.885	-0.258	-0.274 (inactive)	0.21	-0.237	-0.604 (inactive)
CCCCCCCCCCC(O)C1C=CC2C(=O)NC(=O)C2N1Nc1ccc(Cl)cc1Cl (stereo not given)	-4.55	0.061	-3.5	-3.8	-4.21	-3.53	-0.354 (inactive)	-0.931	-1.08	-1.52 (inactive)

SMILES	z-score [1]	z-score [2]	z-score [3]	z-score [4]	z-score [5]	z-score [6]	z-score [7]	z-score [8]	z-score [9]	z-score [10]
C=CCC(OC(C)=O)[C@@H]1[C@@H](N(Cc2ccc(-c3ccccc3)cc2)C(=O)Cc2ccc(F)cc2)c2cc(OCCCO)ccc2N1C(=O)c1ccc2ccccc2c1 (stereo not given in full)	0.444	0.0021	0.278	-0.895	-0.344	1.61	-0.413 (inactive)	-0.192	0.769	0.799 (inactive)
CC(C)Cc1ccc(CN2CC[C@@H](N)C2)cc1	-0.336	0.202	-0.375	-3.15	-1.65	2.5	-0.559 (inactive)	-0.502	-2.86	3.36 (inactive)
COCC(=C=CC[C@H](O)c1ccccc1OCCO)CCO	0.474	-0.233	0.304	-0.48	-0.0001	-0.853	-0.624 (inactive)	-0.345	-0.654	-0.323 (inactive)
O=C1O[C@@H](c2ccccc2)[C@@H](c2ccccc2)N2[C@@H](c3ccccc3OCCO)[C@]3(C(=O)Nc4ccc(C#CC5(O)CCCCCC5)cc43)[C@@H](C(=O)N3CCN(c4ncccn4)CC3)[C@H]12	-0.643	1.46	0.11	-1.22	-2.29	-0.457	0.821 (inactive)	-1.04	-0.796	-0.697 (inactive)
CCCCC(=C=CC[C@@H](O)c1cccc(OCCO)c1)C[C@@H](O)c1ccccn1	-0.0385	0.317	0.175	0.225	0.427	-0.667	0.316 (inactive)	0.907	-0.578	0.764 (inactive)
CO[C@H]1O[C@H](CO)[C@@H](OC(=O)Nc2ccccc2-c2ccccc2)[C@H](OC(=O)Nc2ccccc2-c2ccccc2)[C@@H]1OC(=O)Nc1ccccc1-c1ccccc1	-0.378	0.159	-0.0639	-0.857	-1.24	0.0618	1.6 (inactive)	-0.194	1.33	-0.387 (inactive)
CC(=O)n1cc(C(O)C2C=CC3C(=O)NC(=O)C3N2Nc2ccccn2)c2ccccc21 (stereo not given)	-0.407	-1.52	-0.252	0.0238	0.102	-0.743	-0.424 (inactive)	0.634	-0.0433	-1.02 (inactive)
C[C@H]1C2[C@H](Cc3ccccc3)NC(=O)[C@]23C(=O)NCC(=O)N2CCC[C@H]2C(=O)NC/C=C/CCC/C=C/C3[C@@H]2O[C@]12C (stereo not given in full)	0.776	1.42	-0.39	-0.37	-0.682	0.624	0.244 (inactive)	-0.877	1.41	-1.46 (inactive)
C=CCOC(=O)[C@H]1[C@@H]2C(=O)O[C@@H](c3ccccc3)[C@@H](c3ccccc3)N2[C@@H](c2ccc(OCCOC(=O)[C@@H]3C[C@@H]4C(=O)N5CCC[C@H]5C(=O)N4[C@@H]3c3cccc(OCCO)c3)cc2)[C@]12C(=O)Nc1ccc(I)cc12	-1.06	0.997	-0.649	-0.349	0.206	-0.689	1.19 (inactive)	-0.643	-0.959	-0.476 (inactive)
C=CC1c2cc(O)c(OC)cc2CCN1Cc1cccc(OC(F)(F)F)c1 (stereo not given)	-1.97	0.566	-3.19	-3.18	-2.2	-2.6	-0.604 (inactive)	-0.752	-1.85	-0.821 (inactive)
COC(=O)[C@@]1(Cc2ccc(OC)cc2)[C@H]2c3cc(C(=O)N4CCCC4)n(Cc4nc5ccccc5[nH]4)c3C[C@H]2CN1C(=O)c1ccccc1	-0.43	0.685	-0.44	-2.01	-2.35	-0.128	-0.773 (inactive)	-0.764	-0.816	0.161 (inactive)
O=C1O[C@H](c2ccccc2)[C@H](c2ccccc2)N2[C@H]1[C@@H](C(=O)N1CCN(c3ncccn3)CC1)[C@]1(C(=O)Nc3ccc(C#CC4=CCCCC4)cc31)[C@H]2c1ccccc1OCCO	-1.02	1.09	-0.769	-2.23	-1.72	-0.915	2.88 (inactive)	-1.18	-1.01	-1.34 (inactive)
CC(C)[Si](C#C[Si](C(C)C)(C(C)C)C(C)C)(O[C@H](C)c1cn(Cc2ccccc2)nn1)C(C)C	1.25	-0.425	0.592	0.636	-1.67	1.92	-0.367 (inactive)	0.0518	-0.542	0.236 (inactive)
COC(=O)[C@@]1(Cc2ccc(F)cc2)[C@H]2c3cc(C(=O)N(C)C)n(Cc4cc(C)n(C)n4)c3C[C@H]2CN1C(=O)c1ccccc1	-0.492	-0.202	-0.395	-0.9	-0.528	0.635	-1.01 (inactive)	-0.12	0.203	-0.759 (inactive)
COCCOC(=O)N1C(=O)[C@@]2(c3cc(C#Cc4ccc(OC)cc4)ccc31)[C@H](c1ccc(O)cc1)N1[C@H](c3ccccc3)[C@H](c3ccccc3)OC(=O)[C@H]1[C@@H]2C(=O)Nc1nc2ccccc2s1	-0.738	0.967	0.0165	-1.55	-1.6	-2.51	-0.0239 (inactive)	-0.71	-1.34	-0.838 (inactive)
CC[C@@H]1C=C(C(=O)O)[C@H](c2ccc(C)cc2)N1S(=O)(=O)c1ccc(C)cc1	-0.795	-0.235	-0.997	0.0477	0.365	0.0562	0.348 (inactive)	0.637	-0.643	0.357 (inactive)
